Measured values reported in PubChem BioAssay AID624430 (Broad Institute, 2012).
Measured potencies and affinities stand elsewhere.

Test: inhibitors of TRPM1-promoter reporter in SK-MEL-5 – cell-based, luciferase, dry powder, set 8, MITF inhibitor project, dose response (AID 624430)
Details: SK-MEL-5 TRPM1 promoter luciferase reporter, 24 h; series mostly up to 35 µM; activity change, negative = inhibition: at the top concentration;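 active means compound whose falling signal curve reaches half its effect at no more than twice the top valid dose; inconclusive means flat curve with 30 to 70% inhibition, or poor fit; inactive means the rest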

Activity change, negative = inhibition, inactive:
O=C1C=C(NC2CCCCC2)C(=O)c2ccccc21 40.2%
O=C1C=C(NCc2ccccc2)C(=O)c2ccccc21 3.45%
O=C1C=C(Nc2ccc3ccccc3c2)C(=O)c2ccccc21 -25.7%
CC1=C(N)C(=O)c2ccccc2C1=O 27.8%
O=C1C=C(Nc2ccc(F)cc2)C(=O)c2ccccc21 12.9%
COc1ccc(NC2=CC(=O)c3ccccc3C2=O)cc1 -70.2%
Cc1ccc(NC2=CC(=O)c3ccccc3C2=O)cc1C -73.2%
